Measured potencies and affinities stand elsewhere. Activity calls are given as the source filed them.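 Rule for the calls: active = signal-lowering compounds whose fitted half-maximal concentration is at or below twice the top tested dose in every run; inconclusive = runs disagree, flat 30 to 70% inhibition, or poor curve fit; inactive = the rest.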
Target: Protein S100-A4 (Homo sapiens) (UniProt P26447)
Test: S100A4-myosin IIA binding inhibitor potency, dose response, biochemical, fluorescence polarization, cherry-picked hits (AID 687001)
Conditions: FP, S100A4/TAMRA-myosin IIA peptide binding; series mostly up to 11 µM

Protein S100-A4 (Homo sapiens), sequence (P26447 whole entry, looked up): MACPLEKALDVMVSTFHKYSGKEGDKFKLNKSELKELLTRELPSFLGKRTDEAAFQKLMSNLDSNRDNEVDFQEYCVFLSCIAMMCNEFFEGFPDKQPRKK

outcome, inactive:
C[C@@H]1CN([C@H](C)CO)C(=O)CCCn2nncc2CO[C@@H]1CN(C)S(=O)(=O)c1ccc2ccccc2c1
CC(C)NC(=O)Nc1ccc2c(c1)C(=O)N([C@@H](C)CO)C[C@H](C)[C@H](CN(C)C(=O)c1ccncc1)OCCCC[C@H](C)O2
COc1ccc(CN2CCC(C(=O)Nc3ccc(Oc4cccnc4)cc3)CC2)c(C)c1C
O=C(Nc1ccccc1)N1CCCCN2[C@H](CO)[C@H](c3ccc(C#Cc4ccccn4)cc3)[C@H]2C1
CCCNC(=O)Nc1ccc2c(c1)C(=O)N(C)C[C@@H](OC)[C@@H](C)CN[C@@H](C)CO2
CC(C)C#Cc1cnc2c(c1)C(=O)N([C@H](C)CO)C[C@H](C)[C@H](CN(C)C(=O)Nc1ccc(F)cc1)O2
CCOC(=O)[C@]12CCCC=C1N(Cc1ccc3c(c1)OCO3)C(=O)[C@H](CC(=O)NCC1CCCCC1)C2
Cc1ccc(S(C)(=O)=O)cc1C(=O)OCC(=O)N(Cc1ccccc1)Cc1ccccc1
CCN(CC)C(=O)Oc1ccc2c(c1)O/C(=C\c1ccco1)C2=O
CCn1nc(C(=O)Nc2cc(Cl)ccc2-n2cncn2)c2ccccc2c1=O
CC=Cc1ccc2n(c1=O)C[C@@H]1[C@@H](CO)[C@H](C(=O)NCc3ccc4c(c3)OCO4)[C@H]2N1C(C)=O (mixture of isomers)
CC(C)CC#Cc1cnc2c(c1)C(=O)N([C@H](C)CO)C[C@@H](C)[C@H](CN(C)S(C)(=O)=O)O2
COc1ccc2c(CN3CCCC3)cc(=O)oc2c1
CO[C@H]1CN(C)C(=O)c2cc(NC(=O)C3CC3)ccc2OC[C@H](C)N(C(=O)CN(C)C)C[C@H]1C
CC(=O)N1[C@H](C(=O)NCCCN(C)C)[C@@H](CO)[C@@H]2Cn3c(ccc(-c4cccc(F)c4)c3=O)[C@@H]21
O=C(COC(=O)C12CC3CC(CC(Br)(C3)C1)C2)Nc1c(F)cccc1F
O=C(OCc1cc(=O)n2ccsc2n1)c1ccc(OC(F)F)cc1
COc1ccccc1S(=O)(=O)N[C@H]1CC[C@H](CC(=O)N2CCN(C)CC2)O[C@@H]1CO
CCOC(=O)N1CCN(S(=O)(=O)c2ccc(C)c(C(=O)NC3CCCCC3)c2)CC1
COC(=O)[C@@H]1[C@@H](CO)[C@@H]2Cn3c(ccc(-c4ccccc4)c3=O)[C@@H]2N1C(=O)CC1CC1
O=Cc1ccc(N2N=C(c3ccccc3)CC2c2ccccc2)cc1 (centres undefined)
CN(C)CC(=O)N1CC2(C1)[C@@H](c1ccccc1)[C@@H](CO)N2S(C)(=O)=O
COCc1cc(=O)[nH]c(SCC(=O)N2CCOCC2)n1
S=c1[nH]c(-c2ccccc2)cn1-c1ccccc1
COc1cc(NS(=O)(=O)c2ccc(NC(=O)c3ccc([N+](=O)[O-])cc3)cc2)ncn1
CC(NC(=O)COc1ccc(Br)cc1)C(=O)O (centres undefined)
COc1ccc(C#Cc2ccc([C@@H]3[C@@H](CO)N4CCCCN(C(=O)Nc5ccc(F)cc5)C[C@@H]34)cc2)cc1
C[C@H](CO)N1C[C@H](C)[C@H](CN(C)CC2CC2)OCc2ccccc2-c2c(n(C)c3ccccc23)C1=O
CC1(C)CC2CC(C)(CN2/C=N/c2sc3c(c2C#N)CC(C)(C)NC3(C)C)C1 (centres undefined)
COc1ccc(NC(=O)N(C)C[C@H]2OCCCC[C@@H](C)Oc3ccc(NC(=O)NC4CCCCC4)cc3C(=O)N([C@H](C)CO)C[C@@H]2C)cc1
O=C(Nc1ccc(C(F)(F)F)cc1)N[C@H]1C=C[C@@H](CC(=O)N2CCCCC2)O[C@@H]1CO
COc1ccccc1[C@H]1C(c2ccc(F)cc2)=NN(c2ccccc2)[C@@H]1CO
Cc1ccc(C2=N/C(=C\c3ccc(F)cc3)C(=O)N2)cc1
CC(C)n1nccc1N(Cc1ccc(C#N)cc1)S(=O)(=O)c1ccccc1
CCN1CCN(c2ccc(N3CCN(S(=O)(=O)c4ccc(C)c([N+](=O)[O-])c4)CC3)nn2)CC1
O=C(CN(Cc1ccco1)C(=O)c1cccc(F)c1)Nc1ccccc1C(F)(F)F
O=C(NCCCN1CCC(Cc2ccccc2)CC1)C1CCC(=O)N1C1CCCC1 (centres undefined)
CCCN(CC(=O)Nc1ccccc1C)C(=O)C1CC(=O)N(c2cccc(C)c2C)C1 (centres undefined)
O=C(CNC(=O)c1ccco1)NNC(=O)c1ccc(Br)cc1

Reference: PubChem BioAssay AID687001 (Broad Institute, 2013)
